Where “and” joins values, the source holds several entries; their conditions need not be identical. Equal entries are not always repeated.
Test system: Clostridium difficile
Test: growth AUC relative to DMSO control (median of replicates) (fraction); higher = more growth (less inhibition), active = hit call of the paper
Settings: 20 µM; 24 h;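 active = AUC reduced over 20% with Padj below 0.05 in at least 2 of 3 replicates; inactive = otherwise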
Outline: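 For each compound at 20 µM (1% DMSO), gut bacterial monocultures seeded at OD600 0.05 grew anaerobically in mGAM at 37 °C in round-bottom 96-well plates. Hourly OD600 readings over 24 h gave growth curves whose minimum OD was set to 0. Area under these curves was normalised to the plate median of solvent-only wells, or to row and column medians on the industrial chemical plate. Values are medians of three biological replicates grown on separate days.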

Q: With `CCC(C)c1cc([N+](=O)[O-])cc([N+](=O)[O-])c1O` (configuration not stated) as the compound, how does the “growth AUC” value read?
A: 0.951 (inactive)

Q: For `CCOP(=S)(OCC)SCSC(C)(C)C`, which “growth AUC” value is on record?
A: 0.888 (inactive)

Q: How did the “growth AUC” value turn out when `CCNc1nc(Cl)nc(NC(C)(C)C#N)n1` was run?
A: 1.05 (inactive)

Q: `Cc1ccccc1C(=O)Nc1cccc(OC(C)C)c1` was tested. Which “growth AUC” value did it give?
A: 0.984 (inactive)

Q: `N#CN=C1SCCN1Cc1ccc(Cl)nc1` was tested. Which “growth AUC” value did it give?
A: 1.02 (inactive)

Q: With `COP(=O)(OC)Oc1ccc(S(C)=O)c(C)c1` (configuration not stated) as the compound, how does the “growth AUC” value read?
A: 1.01 (inactive)

Q: For `COCC(=O)N(c1c(C)cccc1C)[C@H](C)C(=O)OC`, which “growth AUC” value is on record?
A: 1.02 (inactive)

Q: `CC(=NC#N)N(C)Cc1ccc(Cl)nc1` was tested. Which “growth AUC” value did it give?
A: 0.986 (inactive) and 1 (inactive)

Q: How did the “growth AUC” value turn out when `CC1(C)C(C(=O)OC(C#N)c2cccc(Oc3ccccc3)c2)C1(C)C` (configuration not stated) was run?
A: 1.01 (inactive)

Q: `CNC(=O)Oc1cc(C)c(N(C)C)c(C)c1` was tested. Which “growth AUC” value did it give?
A: 1.1 (inactive)

Q: Which “growth AUC” value does the source give for `CN(C)C(=S)SSC(=S)N(C)C` here?
A: 0.945 (inactive)

Q: Which “growth AUC” value does the source give for `CCOP(=S)(OCC)SCn1nnc2ccccc2c1=O` here?
A: 1.02 (inactive)

Q: How did the “growth AUC” value turn out when `[CH3][Hg][Cl]` was run?
A: 0.902 (inactive)

Q: With `CCCCc1c(C)nc(NCC)nc1OS(=O)(=O)N(C)C` as the compound, how does the “growth AUC” value read?
A: 1.01 (inactive)

Q: How did the “growth AUC” value turn out when `CC1(C)[C@H](/C=C(\Cl)C(F)(F)F)[C@@H]1C(=O)O[C@@H](C#N)c1cccc(Oc2ccccc2)c1` was run?
A: 0.988 (inactive)

Q: `CCCN(CCOc1c(Cl)cc(Cl)cc1Cl)C(=O)n1ccnc1` was tested. Which “growth AUC” value did it give?
A: 0.982 (inactive)

Q: How did the “growth AUC” value turn out when `CCOP(=S)(OCC)Oc1cc(Cl)c(Br)cc1Cl` was run?
A: 0.977 (inactive)

From the supplement of paper PMC12669032
